Data taken from PubChem BioAssay (Tox21).
A number with no mark means an inactive call. Calls follow the shape of the full dose curve.

biological target: Thyrotropin-releasing hormone receptor (Homo sapiens) (UniProt P34981); assay: qHTS assay to identify small molecule agonists of the thyrotropin-releasing hormone receptor (TRHR) signaling pathway (AID 1346891); conditions: TRHR-HEK293 calcium fluorescence, agonist mode; series mostly up to 57.6 µM; activation: at the top concentration;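 also: HEK293 cells expressing TRHR with calcium dye readout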
Text: National Center for Advancing Translational Sciences [NCATS] NIH Chemical Genomics Center [NCGC] U.S. Environmental Protection Agency [EPA] National Institutes of Environmental Health Sciences [NIEHS] National Toxicology Program [NTP] Assay overview: Thyrotropin-releasing hormone (TRH) receptor (TRHR) is a G-protein-coupled receptor which binds the tripeptide thyrotropin releasing hormone. TRHR is found in the brain and, when bound by TRH, acts (through phospholipase C) to increase intracellular inositol trisphosphate. It plays a crucial role in the anterior pituitary where it controls the synthesis and secretion of thyroid stimulating hormone and prolactin. The TRHR-Hek293 assay is a cell-based assay, and it has the potential to screen G protein-coupled receptors. A compound/drug can either activate (agonist) or suppress (antagonist) GPCRs that can be monitored by levels of intracellular calcium. Using this assay, the Tox21 10K compound library was screened to identify potential TRHR agonists.
Assay Protocol Summary: The TRHR-Hek293 cells were dispensed at 1500cells/4uL/well in 1536-well black-clear bottom plates using a Multidrop dispenser. After the assay plates were incubated at a 37 C/5% CO2 incubator for 18 hours, 4 uL of Dye-Loading Solution was added to each well. The plates were incubated at 37 C for 2 hours. For agonist mode, 23 nL of compounds dissolved in DMSO, positive controls or DMSO only was transferred to the assay plate by a pin tool. The fluorescence intensity in the plates was measured using FDSS 7000EX kinetic plate reader for 3 min at 1 sec intervals. Each test compound was measured at 15 concentrations and in triplicates.
% is scaled to controls: 0 for no effect and ±100 for the full control effect.

Thyrotropin-releasing hormone receptor (Homo sapiens), sequence (P34981 whole entry, looked up): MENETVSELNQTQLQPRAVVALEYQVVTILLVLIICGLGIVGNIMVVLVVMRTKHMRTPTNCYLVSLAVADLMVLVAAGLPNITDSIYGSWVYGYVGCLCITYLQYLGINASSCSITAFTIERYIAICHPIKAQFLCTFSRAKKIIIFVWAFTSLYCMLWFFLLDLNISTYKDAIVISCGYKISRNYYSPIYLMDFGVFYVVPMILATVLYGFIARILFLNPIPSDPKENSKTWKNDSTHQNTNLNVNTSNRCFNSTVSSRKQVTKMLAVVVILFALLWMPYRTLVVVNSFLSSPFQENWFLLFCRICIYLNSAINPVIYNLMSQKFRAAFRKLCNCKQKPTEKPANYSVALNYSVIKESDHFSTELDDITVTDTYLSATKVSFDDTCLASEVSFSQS

Point of comparison: `CCCCOc1cc(C(=O)NCCN(CC)CC)c2ccccc2n1`, “activation” value 0.307% [at 26.5 µM]. Against it:
- C[C@]12CCC(=O)C=C1CC[C@@H]1[C@@H]2CC[C@@]2(C)[C@H]1CC[C@]2(O)C(=O)CO — higher, 0.418% [at 26.5 µM]
- CCCCNc1cc(C(=O)O)cc(S(N)(=O)=O)c1Oc1ccccc1 — lower, -0.453% [at 26.5 µM]
- CC1(C)S[C@@H]2[C@H](NC(=O)C(C(=O)O)c3ccccc3)C(=O)N2[C@H]1C(=O)O (stereo not given in full) — lower, 0.074% [at 26.5 µM]
- CCCNC(C)(C)COC(=O)c1ccccc1 — higher, 0.625% [at 26.5 µM]
- CC(=O)N(CC(O)CN(C(C)=O)c1c(I)c(C(=O)NCC(O)CO)c(I)c(C(=O)NCC(O)CO)c1I)c1c(I)c(C(=O)NCC(O)CO)c(I)c(C(=O)NCC(O)CO)c1I (stereo not given) — lower, -0.147% [at 26.5 µM]
- CN1CCN(N)CC1 — lower, 0.0942% [at 26.5 µM]
- CCOC(=O)[C@H](CCc1ccccc1)N[C@@H](C)C(=O)N1Cc2cc(OC)c(OC)cc2C[C@H]1C(=O)O — lower, -0.0697% [at 26.5 µM]
- CCN(CC)CCNC(=O)COc1ccc(Cl)cc1 — lower, -0.208% [at 26.5 µM]
- CS(=O)(=O)c1ccc([C@@H](O)[C@@H](CF)NC(=O)C(Cl)Cl)cc1 — lower, -0.287% [at 26.5 µM]
- CCCC(CCC)(C(=O)OCC)C(=O)OCC — lower, -0.0274% [at 26.5 µM]
- Cc1ncc(CO)c(CN)c1O — lower, 0.146% [at 26.5 µM]
- Oc1ccccc1C=NCc1ccccc1 — lower, -0.124% [at 26.5 µM]
- CCC(=O)O[C@]1(C(=O)SCF)[C@H](C)C[C@H]2[C@@H]3C[C@H](F)C4=CC(=O)C=C[C@]4(C)[C@@]3(F)[C@@H](O)C[C@@]21C — lower, 0.0329% [at 26.5 µM]
- CN1[C@@H]2CC[C@H]1CC(OC(=O)c1c[nH]c3ccccc13)C2 (stereo not given in full) — higher, 0.339% [at 26.5 µM]
- CCCCN1C[C@H](O)[C@@H](O)[C@H](O)[C@H]1CO — higher, 0.437% [at 26.5 µM]
- CCOC(=O)c1ccccc1O — lower, 0.164% [at 26.5 µM]

Point of comparison: `CCNCCO`, “activation” value -0.226%. Against it:
- CC1=C(O)C(=O)OC1C (stereo not given) — higher, 0.197%
- C[C@]12C(=O)OC(=O)[C@H]1[C@H]1C=C[C@@H]2C1 — higher, 0.0076%
- O=C1CCC(C2CCCCC2)CC1 — higher, 0.112%
- CO[Si](C)(C)OC — higher, 0.153%
- FC(F)(F)c1ccccc1 — higher, -0.0687%
- CCCCCCCCc1ccc(S(=O)(=O)O)cc1 — higher, 0.644%
- CC1(O)CSC(C)(O)CS1 (stereo not given) — higher, 0.204%
- CCOC(=O)C1CC(=O)C(=C(O)C2CC2)C(=O)C1 (stereo not given) — lower, -0.381%
- CCC1(C)NC(=O)NC1=O (stereo not given) — higher, 0.844%
- NNS(=O)(=O)c1ccc(Oc2ccc(S(=O)(=O)NN)cc2)cc1 — higher, 0.427%
- Cc1cc(S(=O)(=O)O)c(N)cc1Cl — higher, -0.0413%
- Nc1ccc2ccccc2c1S(=O)(=O)O — lower, -0.331%
- C=CCCC=C — higher, 0.086%
- CC1(C)C(=O)N(Cl)C(=O)N1Br — lower, -0.542%
- C=CCCCCCCCCO — higher, 0.427%
- COc1ccc(Nc2ccc(OC)cc2)cc1 — higher, 1.21%
- CCOc1ccc(OCC)c(Cl)c1 — lower, -0.985%
- CC/C=C\CCOC(=O)C(C)C — higher, -0.0784%

Point of comparison: `O=c1oc2c(O)c(O)cc3c(=O)oc4c(O)c(O)cc1c4c23`, activation 0.184% [at 11.8 µM]. Against it:
- C[C@@H]1CN(c2c(F)c(F)c3c(=O)c(C(=O)O)cn(C4CC4)c3c2F)C[C@H](C)N1 — lower, 0.0488% [at 11.8 µM]
- C[C@@H]1CN(c2c(F)c(N)c3c(=O)c(C(=O)O)cn(C4CC4)c3c2F)C[C@H](C)N1 — lower, -0.407% [at 11.8 µM]

With `NC(Cc1ccc(F)cc1)C(=O)O` (stereo not given) the activation was 0.148% [at 5.23 µM].
